LDHA inh: inhibitors of human lactate dehydrogenase A; 480,000 tested, 0.15% active; purified LDHA, NADH/diaphorase-resazurin fluorescence; hits give low values; activity change, % (values are at about 110 or 230 µM); in the data active = activity change below about -30%; inconclusive = mostly about -25% to -30%;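 note: plate controls were DMSO wells for no effect and wells without enzyme for full effect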
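Human LDH5 (2 nM) was incubated with 0.06 mM NADH and 0.2 mM pyruvate for 5 min at room temperature in Tris pH 7.4. Remaining NADH was coupled through diaphorase/resazurin, and resorufin fluorescence was read at 0 and 20 min.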
IL-1B inflam inh: inflammasome signaling inhibition, IL-1 beta readout; THP-1 LPS/ATP IL-1B secretion, AlphaLISA, 16 h; hits give low values; activity change, % at 57.5 µM; 360,000 tested, 4.7% active; AID 743279; in the data active = activity change below about -50%; inconclusive = mostly about -30% to -49%
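Secreted IL-1B measured by AlphaLISA bead assay after 16 h compound exposure of THP-1 cells; compounds (final up to 57.5 uM) added 1 h before LPS (250 ng/mL) and ATP (1.25 mM) stimulation; lower signal means less secretion.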
Gal4-VP16 FLuc: counter-screen for ROR gamma inhibitors: Gal4-VP16 reporter; Drosophila S2 Gal4-VP16 UAS-luciferase, luminescence, 20 h; Potency, µM (series often up to 53.6 µM), for inactives: at the top dose activity, negative = inhibition, hits mostly inhibitors; 310,000 tested, 3.5% active;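 note: Gal4-VP16 expression switched on by copper sulfate through the metallothionein promoter; potency is the fitted concentration of half-maximal effect; nearly all actives have a fitted effect of over 50% in size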
DT40 TDP1 CPT: DT40-hTDP1 cell growth loss with CPT | chicken DT40 Tdp1-/-;hTDP1 cells + 20 nM CPT, ATP luminescence, 48 h | AID 686979 | 420,000 tested, 12% active | Potency, µM (series often up to 46.2 µM), for the others: at the top dose activity change, negative = growth inhibition, actives largely listed as inhibitors; note: potency is the fitted concentration of half-maximal effect; nearly all actives have a fitted effect of over 55% in size
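Chicken DT40 Tdp1-/- cells stably complemented with human TDP1 were seeded at 400 cells/well in medium containing 20 nM camptothecin, exposed to pin-transferred compounds, and grown at 37 °C for at least 48 hr. Viability was read as ATP luminescence.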
DT40 TDP1 no CPT: qHTS for Inhibitors of human tyrosyl-DNA phosphodiesterase 1 (TDP1): qHTS in cells in absence of CPT; 420,000 tested, 15% active; Potency, µM (highest dose often 46.2 µM), for inactives: at the top dose activity change, negative = growth inhibition, hits mostly inhibitors; DT40 Tdp1-/- hTDP1 cells, no CPT, ATP luminescence, 48 h; note: potency is the fitted concentration of half-maximal effect; nearly all actives have a fitted effect of over 55% in size
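A cellular qHTS used chicken DT40 cells lacking endogenous Tdp1 but carrying stably transfected human TDP1. Compounds were applied without camptothecin, and cell growth kinetics were judged by ATP-dependent luminescence after ≥48 hr.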
RORgamma inh: ROR gamma (mouse) transcription inhibition | Drosophila S2 Gal4-RORgamma UAS-luciferase reporter, 20 h | Potency, µM (series often up to 53.6 µM), for inactives: at the highest dose activity change, negative = inhibition, actives largely listed as inhibitors | 310,000 tested, 5.4% active | AID 2551; note: potency is the fitted concentration of half-maximal effect; nearly all actives have a fitted effect of over 60% in size
Target sequence (P51450 whole entry, looked up, the tested form may be a part): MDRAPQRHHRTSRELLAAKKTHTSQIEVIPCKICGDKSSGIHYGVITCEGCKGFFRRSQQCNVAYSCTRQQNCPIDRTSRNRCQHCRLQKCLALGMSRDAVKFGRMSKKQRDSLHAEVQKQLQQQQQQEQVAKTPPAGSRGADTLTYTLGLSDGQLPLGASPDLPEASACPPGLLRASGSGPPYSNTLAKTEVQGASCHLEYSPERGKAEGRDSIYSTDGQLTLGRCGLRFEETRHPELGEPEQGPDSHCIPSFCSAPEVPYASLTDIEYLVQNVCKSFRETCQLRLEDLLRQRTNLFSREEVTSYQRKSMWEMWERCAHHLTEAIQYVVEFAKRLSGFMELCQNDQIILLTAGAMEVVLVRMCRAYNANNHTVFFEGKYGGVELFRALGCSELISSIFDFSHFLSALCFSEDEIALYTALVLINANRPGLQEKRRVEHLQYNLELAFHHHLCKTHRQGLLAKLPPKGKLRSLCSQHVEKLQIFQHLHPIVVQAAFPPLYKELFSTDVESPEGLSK
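Drosophila S2 cells stably expressing Gal4-DBD/mouse RORγ fusion under metallothionein promoter plus UAS-luciferase; compound 1 h, then 700 uM CuSO4 induction for 20 h at ambient temperature; inhibition read as reduced luminescence.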
An asterisk follows results filed as active; ? = inconclusive; / = not tested or not shown; [ ] = dose if it differs, or a comment. Most compounds without a hit are left out; they make up all but 18% or so of the library. Unless noted, calls come from the whole dose curve; as a rule, active = well fitted curve in the direction sought with a large enough effect; inconclusive = small, poorly fitted or top-dose-only effect, or another doubt; inactive = no such curve, though single readings can be large; an effect the other way counts as inactive or inconclusive. Unless noted, % is set by controls: 0 for no effect and ±100 for the full control effect.

SMILES | LDHA inh | IL-1B inflam inh | Gal4-VP16 FLuc | DT40 TDP1 CPT | DT40 TDP1 no CPT | RORgamma inh
O=C(CSc1ncc(-c2ccc(F)cc2)o1)Nc1ccc(O)cc1 | 8.4 | / | / | / | / | /
CCOC(=O)N1CCN(S(=O)(=O)c2ccc(C(=O)N(CCCN(C)C)c3nc4ccc(Cl)cc4s3)cc2)CC1 | -14.6 | -96.4* | ? | ? | 18.4µM* | ?
Cc1cc(CNC(=O)CCc2ncc(-c3ccccc3)o2)ccc1F | -7.3 | / | / | / | / | /
N#CCC(=O)N/N=C/c1c2ccccc2cc2ccccc12 | -1.7 | -3.4 | ? | -17.8% | -1.3% | 11.2µM*
Clc1ccc(-c2noc(C(c3ccccc3)c3ccccc3)n2)cc1 | 0.8 | / | / | / | / | /
CCOC(=O)CN1C(C(C)=O)=C(OC(=O)CC)c2ccccc2S1(=O)=O | 4.7 | / | / | / | / | /
Cc1ccc(-n2ncc(C(=O)NCc3ccc4c(c3)OCO4)c2C2CCN(C(=O)OC(C)(C)C)CC2)cc1C | -0.5 | / | / | 23.1µM* | ? | /
CCOC(=O)c1cccc(NC(=O)CSc2nc3cccnc3n2C)c1 | -0.9 | -53.0* | -27.4% | 20.6µM* | 16.4µM* | ?
CCc1cc2c(N3CCN(c4ccccc4)CC3)ncnc2s1 | -2.1 | -17.5 | ? | 13µM* | 11.6µM* | -3.2%
O=C(N/N=C\c1ccccc1OCc1ccccc1)c1ccco1 | -7.9 | -3.0 | 7.5% | -18.4% | -20.4% | -28.2%[10 µM]
CC1=CC(C)(C)NC(=S)N1c1ccc(C)cc1 | 1.1 | 7.9 | 3.55µM* | 20.6µM* | 23.1µM* | 1.58µM*
CC1CCCCN1CCCNC(=O)Cn1ncc2c3ccccc3n(Cc3ccccc3F)c2c1=O (stereo not drawn) | -2.1 | / | / | ? | 18.4µM* | /
CN1OC[C@@H]2CN(C(=O)CCc3ccccc3)[C@H](c3ccc(N4CCCCC4)cc3)C[C@@H]21 | -3.7 | -14.8 | / | ? | ? | /
CN(C)S(=O)(=O)c1cccc(NC(=O)C(c2ccccc2)c2ccccc2)c1 | 0.2 | 32.3 | 0.3% | ? | ? | 4.8%
Cc1cc(C)nc(SCc2ccc(C(=O)N/N=C/c3ccccn3)cc2)n1 | -1.1 | 120.6 | 14.1µM* | ? | 20.6µM* | 7.08µM*
CCNc1nc(NCC)nc(N/N=C/c2ccccc2)n1 | -11.8 | 7.2 | -9.5% | 3.2% | 0.4% | 14.1µM*
COC(=O)c1c(NC(=O)c2ccc(S(=O)(=O)N3CCC(C)CC3)cc2)sc2c1CCN(C)C2 | -11.8 | / | / | ? | ? | /
COc1ccc(CNC(=O)CSc2ncc3c(n2)-c2ccc(Cl)cc2N(Cc2ccc(F)cc2)S3(=O)=O)cc1OC | 1.4 | / | / | 11.6µM* | 11.6µM* | /
COC(=O)c1cn(CCC#N)nc1-c1ccc2ccccc2c1 | -1.3 | -50.6* | 8.2% | 7.5% | -3.2% | 1.0%
O=C(Nc1ccc(O)c2c(=O)cc(-c3ccccc3Cl)oc12)c1cccc(Cl)c1 | -3.6 | 30.3 | -7.2% | ? | -12.6% | -0.6%
COC(=O)NC(c1ccc(C)cc1)C(Cl)(Cl)Cl (stereo not drawn) | 6.7 | / | / | / | / | /
CCOc1ccc(OCC)c(NC(=O)CCCN2C(=S)NC(C)(C)CC2C)c1 (stereo not drawn) | -4.8 | -10.3 | 6.31µM* | 16.4µM* | 16.4µM* | 6.31µM*
O=C(c1ccccc1)n1nc(NCc2cccs2)nc1NCc1cccs1 | 0.6 | / | / | / | / | /
Cc1ccc(O)c(NC(=O)c2cc(-c3cccnc3)nc3ccccc23)c1 | -3.6 | / | / | / | / | /
COCc1cnc2c(c1SCC(=O)NC1CCCC1)c(=O)n(C)c(=O)n2C | 13.7 | / | / | / | / | /
SMILES | LDHA inh | IL-1B inflam inh | Gal4-VP16 FLuc | DT40 TDP1 CPT | DT40 TDP1 no CPT | RORgamma inh
O=C(CC1c2cc(F)ccc2C=C(c2ccsc2)N1c1ccc(C#CCCO)cc1)c1ccco1 (stereo not drawn) | 9.3 | -11.3 | / | ? | 20.6µM* | /
CCN1CCN(c2ncc(C(=O)Nc3c(F)cc(F)cc3Br)c3ccccc23)CC1 | -1.2 | -11.9 | -0.9% | 14.1µM* | 15.8µM* | 7.0%
CCOc1ccc(C(=O)/C=C/c2cn(CC(O)CN3CCc4ccccc43)c3ccccc23)cc1 (stereo not drawn) | 6.0 | / | / | 7.31µM* | 8.2µM* | /
COc1cc(C2c3cc4c(cc3OC(NNC(N)=S)C2C)OCO4)cc(OC)c1OC (stereo not drawn) | -9.5 | ? | / | 1.3µM* | 0.92µM* | /
N#CC1=C(S)N(c2ccc(F)cc2)C(c2cccs2)NC1=O (stereo not drawn) | -3.3 | 13.3 | 2.0% | 8.2µM* | ? | ?
O=C(c1cc2n(n1)C(C(F)(F)F)CC(c1ccco1)N2)N1CCN(c2ccccn2)CC1 (stereo not drawn) | -0.6 | -14.3 | 3.0% | ? | 25.9µM* | -6.5%
CCCCCCCNC(=O)C1(CC2CC(c3ccc(Cl)cc3)=NO2)CCN(C(=O)c2ccccc2)CC1 (stereo not drawn) | -3.7 | ? | 6.8% | ? | ? | 42.5%
Cc1nc(Nc2cccc(O)c2)c2oc3ccccc3c2n1 | -1.0 | 11.3 | -2.4% | ? | 13µM* | -2.8%
Cc1ccc(C(=O)Nc2ccccc2N2CCOCC2)cc1S(=O)(=O)N1CCOCC1 | -0.2 | -17.7 | / | ? | -28.1% | /
N#C/C(=C\c1ccccc1OCc1ccc(C(=O)O)cc1)C(=O)Nc1ccc(O)cc1 | -2.8 | ? | 17.7% | 2.2% | -15.3% | -20.9%
COc1ccc(N(CC(=O)Nc2ccc(C)cn2)S(=O)(=O)c2c(C)nn(C)c2C)cc1 | 0.4 | 20.6 | 14.2% | ? | -26.2% | 33.8%

Screening results as filed in PubChem.
